PubChem BioAssay (NCI)
About 83,000 compounds went through this panel and 20% of them were active in at least one assay; those are over-represented in the sample as a whole.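 Cell lines were cultured in 96-well plates, exposed to a single compound concentration, and assessed for percent growth 48 hours later.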 Unmarked numbers belong to inactive results. The source made the active and inactive calls. Rule for the calls: active = growth percent below 10; inactive = the rest.

Each compound was assayed on HL-60(TB) leukemia (assay: NCI-60 one-dose screen, 48 h (100 = growth as untreated, 0 = no growth, -100 = all killed)). Conditions: 10 µM unless noted.
With Cc1ccc(OCCn2ccc(=O)n(CCOc3ccc(Cl)cc3C(=O)c3cc(C)cc(C)c3)c2=O)cc1 the growth was 33.4%.
For CCc1ccccc1NC(=O)c1sc2nc3c(cc2c1N)C(=O)CCC3, the growth was -10.3% (active).
C=C1C(=O)O[C@H]2[C@H]1CC/C(COC(=O)NCc1ccc(OC)c(OC)c1)=C\CC[C@@]1(C)O[C@@H]21 was tested, and the growth was 35.8%.
NNC(=S)N1N=C(c2cc3ccccc3o2)CC1c1c[nH]c2ccccc12 (centres undefined) gave a growth of 21.7%.
For Cc1ccnc(NC(c2ccccc2)c2ccc3cccnc3c2O)c1 (centres undefined), the growth was -2.23% (active).
For C=C1CC[C@@H]2C(C)(C)[C@H](O)CC[C@@]2(C)[C@@H]1COc1ccc2ccc(=O)oc2c1, the growth was 46.4%.
With O=C1C=CC(=O)N1c1ccc(O)cc1 the growth was 112%.
O=C1/C(=C/c2ccc(O)c(O)c2)COc2ccc(-c3ccccc3)cc21 was tested, and the growth was -15.8% (active).
In the case of N#Cc1c(NC(=O)c2ccc([N+](=O)[O-])o2)[n+]([O-])c2cc(F)c(F)cc2[n+]1[O-], the growth is reported as 90.2%.
In the case of N#Cc1nc(-c2ccc(Cl)cc2)cc(-c2ccc(Nc3nc(N4CCCCC4)nc(N4CCCCC4)n3)cc2)c1N, the growth is reported as 99.2%.
For NC(=S)N/N=C\c1nccc2c(C(F)(F)C(F)(F)C(F)(F)F)cccc12, the growth was -49.4% (active).
In the case of Cc1cc(N(CCOS(C)(=O)=O)CCOS(C)(=O)=O)ccc1C=Nc1ccc(-c2nc(Cc3ccccc3)sc2C)cc1, the growth is reported as 4.95% (active).
Work on COCCOCCCl yielded a growth of 110%.
CS(=O)c1cccc(-c2ccc3nc(N)n(-c4ccc(C(F)(F)F)cc4)c(=O)c3c2)c1 (centres undefined) gave a growth of 100%.
